Data: ChEMBL document CHEMBL3988442, “University of Dundee, Small-Polar-MMV Screening Library” (2021)
Out of some 48,000 compounds screened, about 13,000 (27%) showed an effect of 50% or more. Some of the results follow.

What follows are compounds tested on Wolbachia pipientis (assay: Anti-Wolbachia Cell-Based Screen). Details: 5 µM.
Assay type: functional
Design: scale not given: in the data most compounds retested in dose-response had high values

SMILES | Percent Effect [%]
CN(C)c1ccc(C(=O)N2CCCN(Cc3cscn3)CC2)nn1 | 113.8
CC1CN(C(=O)NCc2ccn(C)c2)CCN1CC(F)(F)F (centres undefined) | -7.034
CSCc1cc(F)ccc1CNCc1ccncc1 | 99.15
Cc1nc(C)c(C(=O)N(C)Cc2cnn(C)c2)s1 | -4.031
COCC1CN(Cc2ccc(OC)cc2)Cc2nn(C)cc21.O=C(O)C(F)(F)F (centres undefined) | -23.14
CC(=O)N(c1ccc(C)cc1)c1nc(CN2CCCC(C)C2)cs1 (centres undefined) | 4.19
Cn1ncc(C(=O)OCC2CC(=O)N(c3ccccc3)C2)c1C(F)F (centres undefined) | -5.382
Cn1ncc2c(N3CCN(C(=O)c4ccsc4)CC3)ncnc21 | 110.5
CN(C)C(=O)N1CCC2(CCCN(c3ncccn3)C2)C1.O=C(O)C(F)(F)F (centres undefined) | 113.7
O=C(NCCCn1ccnc1)C1COCC(=O)N1Cc1ccccc1 (centres undefined) | -1.911
Cc1cccc(CN2CCC(n3cc(CCO)nn3)CC2)c1C | 4.105
O=C(N1CCCC1)N1Cc2nccn2CC(COc2cccnc2)C1.O=C(O)C(F)(F)F (centres undefined) | 96.45
CC(C)(C)c1cc(CN2CCOC(CCc3ccccc3)C2)n[nH]1 (centres undefined) | 14.18
Cc1nn(C)c(Cl)c1C1CCCN1C(=O)c1ccc2nncn2c1 (centres undefined) | -0.8221
Cc1nc(N2CCN(S(C)(=O)=O)CC2)cc(-n2cnc(C)c2C)n1 | -12.66
NC1C=C(C(F)(F)F)NC=C1c1ccccc1 (centres undefined) | 86.08
Cc1nc(COCc2cnc3n2CCN(C2CCC2)C3C)cs1.O=C(O)C(F)(F)F (centres undefined) | 1.124
CN(Cc1ccncn1)C(=O)CCc1[nH]nc2c1CCCC2 | 105.8
COc1nc2c(cc1C(=O)N1CCCOC(Cn3cccn3)C1)CCC2 (centres undefined) | 0.1052
CN1Cc2ccccc2CC2(CCN(c3ncccn3)CC2)C1=O | -6.777
CC(CCc1ccc(F)c(F)c1)NS(=O)(=O)Cc1ccon1 (centres undefined) | 102
CC(C)CCNC(=O)c1ccc(-c2ccco2)[nH]c1=O | 11.73
Cc1cc(CNC(=O)Nc2cccc(COCCOC(C)C)c2)no1 | 4.138
O=C(CCNc1ncccn1)NCCc1ccc(Cl)s1 | 4.707
Cc1cc2nc(CO[C@H]3CN(CC4CC4)C[C@H]3F)[nH]c2cc1C | -2.135
Cc1cnn(CC2CCCCN2C(=O)c2cccnc2N(C)C)c1 (centres undefined) | 94.82

SMILES | Percent Effect [%]
O=S(=O)(c1ccc2c(c1)CCC2)N1CCCC(Cn2cncn2)C1 (centres undefined) | 1.903
Cc1ccccc1Oc1ncccc1CNS(C)(=O)=O | -1.022
Cc1ccc(CN2CCC3(CC2)COCCN3S(C)(=O)=O)o1.O=C(O)C(F)(F)F | 105
COc1coc(CN2CCCC(CCc3ccc(F)cc3)C2)cc1=O (centres undefined) | 20.93
Cn1cc(CN2CCC[C@]3(C[C@H](Oc4ncccc4F)CO3)C2)cn1.O=C(O)C(F)(F)F.O=C(O)C(F)(F)F | 108.2
Cc1nc(CSCCC(=O)NCc2ccc(-n3cncn3)nc2)cs1 | 103.5
Cc1ccc(S(=O)(=O)NC(C)C#N)cc1Br (centres undefined) | -6.675
CC1CCCCN1C1CN(C(=O)c2sccc2S(N)(=O)=O)C1 (centres undefined) | 5.602
Cc1nc(CN2Cc3cn(C)nc3C(COCC3CC3)C2)cs1 (centres undefined) | -15.47
O=C(CCc1ccccn1)NCC(O)c1ccc(Cl)cc1Cl (centres undefined) | -3.695
Cc1nn(C)c2c(=O)n(CC(=O)NC3CCCCC3)ccc12 | 138.3
Cc1cc(C)n(-c2ccc(NCCNS(=O)(=O)c3ccccc3)nn2)n1 | 5.574
CC(O)CN1CCN(C(=O)c2cnc(OC(C)C)c(Cl)c2)CC1 (centres undefined) | -53.57
CN(Cc1ccc(Br)s1)Cn1nc(-c2ccc(F)cc2)oc1=O | 11.33
COc1ccc(CN2CCO[C@H]3CN(C(C)=O)CC[C@H]3C2=O)cc1 | -1.641
COCC(=O)N1CCN(C)c2ncccc2C1 | 4.839
Cc1ccc(CN(C)c2nccc(-c3cn(C)nc3C)n2)o1 | -5.707
CCN1CCC(NC(=O)Cc2csc(C(C)(C)C)n2)CC1 | 4.843
O=C(NCC1CC1)C1CN(C(=O)c2ccncc2)CC12CCOCC2 (centres undefined) | -0.9426
CCS(=O)(=O)N1CCN(C(C)c2ncc(-c3ccccc3)o2)CC1 (centres undefined) | 106.9
CC(O)CN(C)C(=O)CCNC(=O)OC(C)(C)C (centres undefined) | 96.59
CCCOC(C)C(=O)N1CCC(O)(c2ccc3nc(C)ccc3c2)CC1 (centres undefined) | -16.84
OCC1COCCN(c2ncccc2C(F)(F)F)C1 (centres undefined) | 17.46
CSCC[C@H](N)C(=O)NCc1cc2n(n1)CCCN(C(=O)N(C)C)C2 | 122.1
O=C(N[C@@H]1CN(Cc2cccs2)[C@@H]2COC[C@@H]21)C1CCC1.O=C(O)C(F)(F)F | -6.502
Cc1ncsc1CN1Cc2cnn(C)c2C(COCC2CC2)C1.O=C(O)C(F)(F)F.O=C(O)C(F)(F)F (centres undefined) | -6.117

SMILES | Percent Effect [%]
Cn1ccc(C2CCCCN2C(=O)c2cccc(-n3cccn3)c2)n1 (centres undefined) | -0.8494
CN(C)C(=O)c1nc2c(s1)CCN(C(=O)c1ccc(Cl)cc1)CC2 | -17.04
CCOc1nnc(CNC2CCCN(c3ccc(C)nn3)C2)s1 (centres undefined) | 6.809
COc1ccc(F)c(CNC2CCCc3nc(N(C)C)ncc32)c1 (centres undefined) | 96.62
CCN(C)S(=O)(=O)N[C@H]1CN(c2ccc(F)cn2)C[C@@H]1C(C)C | 1.28
CCn1c(CN2CCC(O)(c3ccc4c(c3)OCO4)CC2)cnc1SC.O=C(O)CC(O)(CC(=O)O)C(=O)O | 113.8
O=C(c1cccs1)N1CC(C(=O)N2CCCC2)C2(CCOCC2)C1 (centres undefined) | -9.07
CC(CCN(C)C)NC(=O)N1CCSC(C)(C)C1 (centres undefined) | -16.4
CCn1cnnc1CNC(=O)N1CCN(CCc2ccccc2)CC1 | 119.3
Cc1noc(C2CCN(c3oc(C)nc3C#N)CC2)n1 | -7.205
O=C(c1ccc2c(c1)CCCC2)N1CCOCC1c1ncon1 (centres undefined) | 4.25
Cc1cnc(C(C)(C)NC(=O)NCc2cccnc2OC(C)C)s1 | -10.8
Cc1c[nH]c(CN2CCCCC2CCn2ccnc2C)c(C)c1=O (centres undefined) | -47.12
CN(CC1COc2ccccc2O1)C(=O)C1=NN(C)C(=O)CC1 (centres undefined) | -4.029
O=C(Cn1nc(-c2ccc(F)cc2)oc1=O)NCc1ccc(F)cc1 | -3.011
Cc1noc(C)c1-c1nc(C2CCCN(CCC(N)=O)C2)ccc1CO (centres undefined) | 98.23
COc1cccc(CN(C)C(=O)CCC(=O)c2ccccc2)c1OC | -10.25
O=C(c1csc(Br)c1)N1CCCC(n2ccnc2)C1 (centres undefined) | -1.444
c1cc(-c2nc3c(c(NCCn4ccnn4)n2)CCNCC3)ccn1 | -0.7039
Cc1ccc(OCc2nc(CNCC3CN(C)CCO3)cs2)cc1 (centres undefined) | 109.6
Cc1ccc2cccc(C(=O)NCC3CCN(C(C)C)C3)c2n1 (centres undefined) | -2.471
COc1cc(Cl)cc(CN2CCCC(N3CCOCC3)C2)c1OC (centres undefined) | 106.9
CC(C)Oc1cccc(C(=O)C2CCCN(C(=O)c3cncs3)C2)c1 (centres undefined) | 11.61
Cc1ncc(COc2cccc3c2NC(=O)CO3)s1 | -10.58
CNC(=O)C(CC(C)C)NC(=O)c1cccc(-c2n[nH]c(C)n2)c1 (centres undefined) | -1
Cc1cccc(NC(=O)CN2C(=O)CC(C)(C)c3ccccc32)n1 | 106.1

SMILES | Percent Effect [%]
CCNC(=O)NC1CCN(c2ccc(S(=O)(=O)CC)cc2)CC1 | -0.338
CCOCC1c2c(ncn2C(C)C)CCN1C(C)C.O=C(O)C(F)(F)F.O=C(O)C(F)(F)F (centres undefined) | 0.9894
CCS(=O)(=O)N1CCN(c2cc(-n3cnc(C)c3C)nc(C)n2)CC1 | 9.656
Cn1cc(CN2CCCCC2c2ccc(-c3cccc(F)c3)nc2)cn1 (centres undefined) | 28.65
Cc1ccc2oc(CNC(C)c3nnc4n3CCCC4)cc2c1 (centres undefined) | -13.95
CN1CCN([C@@H]2CCN(Cc3cccc(-n4cccn4)c3)C[C@H]2O)CC1 | -7.292
FC(F)(F)c1ccnc(N2CCCN(Cc3ccccn3)CC2)n1 | 100.8
O=C(NCCO)C1(CC2CC(c3ccc(F)cc3)=NO2)CCOCC1 (centres undefined) | 103.4
Cc1ccc(CNC(=O)NC(C)Cn2cccn2)cn1 (centres undefined) | 102.7
O=C(O)[C@]12CCCN(Cc3cccnc3)[C@@H]1CCN(c1cnccn1)C2 | -19.78
CCc1nc(CC(=O)N2CCCC2Cn2cccn2)cs1 (centres undefined) | -8.177
Cn1cnnc1C1CCCN(C(=O)CCc2ccc3c(c2)OCO3)C1 (centres undefined) | 6.982
COCC1CN(Cc2csc(C)n2)Cc2nccn2C1.O=C(O)C(F)(F)F (centres undefined) | -4.637
O=C(CCN1CCCCC1c1cc2ccccc2[nH]1)N1CCOCC1 (centres undefined) | -12.84
CCN(CC1CCOC1)C(=O)Nc1ccc(N2CCCC2)nc1 (centres undefined) | -5.429
CCN(CC)Cc1nc2c(o1)CN(C(=O)c1ccncc1F)C2 | 11.31
CS(=O)(=O)N1C[C@@H](NC(=O)c2ccno2)[C@@H]2OCCC[C@@H]21 | 112.1
Cc1ccc(CN2CCOC3(COCCN(Cc4ccncc4)C3)C2)o1.O=C(O)C(F)(F)F.O=C(O)C(F)(F)F.O=C(O)C(F)(F)F (centres undefined) | -16.88
Cc1cc(F)ccc1N1CCC(N2C[C@@H](C)[C@@](C)(O)C2)CC1 | -24.61
CC(C)Oc1cccc(C(=O)C2CCCN(C(=O)c3ccccn3)C2)c1 (centres undefined) | -12.09
O=C(O)[C@@H]1CN(C(=O)c2ccc(O)cc2)C[C@H]1c1cccc(F)c1 | 133.5
CCCN(C)C(=O)c1ccc2c(c1)[nH]c(=O)n2CCOCC | -27.89
CC(C)(C)c1cn2c(n1)C(CNCc1ccccn1)CCC2 (centres undefined) | 10.69
O=C(Nc1cc(F)ccc1OCC1CCCO1)N1CCSCC1 (centres undefined) | 95.33
CC(=O)N1CCCC(C(=O)N2CCN(c3cnn(C)c(=O)c3)CC2)C1 (centres undefined) | -1.408
CC(c1ccccc1)N(C)C(=O)CN1CCN(c2cnccn2)CC1 (centres undefined) | -4.354
